Compounds with a hit are over-represented: about 2.5% of the library has one in this group of screens.
MBD2 DNA inh – blocks human MBD2 binding to methylated DNA; Q9UBB5; inhibition, % at 4.4 µM; TR-FRET, MBD2 binding to methylated oligonucleotide; actives 0.31% (n = 370,000); in the data active = inhibition above about 13%
Target sequence (Q9UBB5 whole entry, looked up): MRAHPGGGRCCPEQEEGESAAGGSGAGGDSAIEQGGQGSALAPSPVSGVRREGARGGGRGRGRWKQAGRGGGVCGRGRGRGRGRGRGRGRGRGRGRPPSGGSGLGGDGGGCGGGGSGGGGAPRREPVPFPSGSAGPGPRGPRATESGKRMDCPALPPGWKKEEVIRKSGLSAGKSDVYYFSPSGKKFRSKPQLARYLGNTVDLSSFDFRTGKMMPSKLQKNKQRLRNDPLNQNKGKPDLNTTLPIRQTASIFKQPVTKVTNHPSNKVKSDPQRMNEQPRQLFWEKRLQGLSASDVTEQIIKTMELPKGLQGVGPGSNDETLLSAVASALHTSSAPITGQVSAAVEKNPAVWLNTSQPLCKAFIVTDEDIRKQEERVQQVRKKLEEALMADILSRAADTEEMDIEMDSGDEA
PRMT1 FP inh – PRMT1 (human) inhibition, primary screen; inhibition, % at 2.79 µM; AID 652257; recombinant PRMT1, activity-based probe fluorescence polarization; Q99873; actives 1.3% (n = 370,000);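 active = inhibition above about 21% made by adding two undisclosed values, limit read from the data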
LEDGF integ inh – blocks HIV-1 LEDGF/p75-dependent DNA integration; TR-FRET IN-LEDGF/p75 DNA integration, Eu/Cy5; inhibition, % at 3.7 µM; actives 0.64% (n = 370,000);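 active = inhibition above the screen-wide mean plus 3 SD, cut at about 13% in these data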;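 also: signal is the Cy5 over europium emission ratio at 671 and 618 nm; 0% = plate median of compound wells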
UHRF1 binding – blocks human UHRF1 binding to methylated DNA; Q96T88; UHRF1 binding to methylated oligo, TR-FRET; inhibition, % at 4.4 µM; actives 0.75% (n = 370,000); AID 687016; in the data active = inhibition above about 21%;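 also: UHRF1 SRA domain binding a hemimethylated CpG hairpin DNA probe; 0% = median of test compound wells and 100% = reference inhibitor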
PRMT1 confirm – PRMT1 (human) inhibition, FP confirmation; inhibition, % at 2.79 µM; actives 42% (n = 3,300); recombinant His-PRMT1, activity-based probe fluorescence polarization; AID 687036; shares compounds with PRMT1 FP inh;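 active = mean inhibition across replicates above the hit cutoff derived for the earlier primary screen, cut at about 22% in these data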
Starred values were filed as active, the others as inactive; · = no result given.

SMILES	MBD2 DNA inh	PRMT1 FP inh	LEDGF integ inh	UHRF1 binding	PRMT1 confirm
COc1ccc(C2=NS(=O)(=O)N(C)C(C(=O)Nc3ccc(F)cc3F)=C2)cc1	-4.1	85.0*	1.1	-7.8	5.1
Cc1ccc(/C=C/C(=O)OCC(=O)N(C)c2c(N)n(Cc3ccccc3)c(=O)[nH]c2=O)o1	4.0	44.0*	7.1	2.7	-1.0
CC(=O)N1CCOCC1c1cc(C(=O)Nc2ccccc2)no1 (configuration not stated)	2.8	6.7	-3.2	-0.6	·
Cc1ccc(O)c(C(=O)c2cc(C#N)c3nc4ccccc4n3c2)c1	0.8	-1.5	1.9	-2.5	·
CCC1CCCCN1S(=O)(=O)c1ccc(NC(=O)c2nc(S(C)(=O)=O)ncc2Cl)cc1 (configuration not stated)	3.1	50.2*	-4.8	5.2	46.7*
COc1cc(CNn2cn[nH]c2=S)cc(Cl)c1OCc1ccc(F)cc1	2.3	11.1	-4.0	-3.0	·
c1coc(Cn2nnnc2CN2CCN(C3CCCC3)CC2)c1	1.8	4.1	5.3	3.6	·
COc1ccc2ccccc2c1C(=O)/C=C\c1ccoc1	-1.2	33.1*	3.7	4.2	6.7
c1ccc(Cn2ccc3ccc(-c4ccc5ccn(Cc6cccc(Oc7ccccc7)c6)c5c4)cc32)cc1	2.1	0.8	4.2	-0.3	·
CN1CCN(C(=O)CCN2C(=O)/C(=C\c3ccccc3F)SC2=S)CC1	6.0	27.5*	2.3	-3.0	6.3
CCOc1ccc(N2C(=O)CC(NCCc3ccncc3)C2=O)cc1 (configuration not stated)	5.0	58.4*	-1.6	0.0	-0.2
C=CCc1c(C)c(C#N)c2nc3ccccc3n2c1N1CCCCC1	-5.7	1.5	-1.4	-2.0	·
O=C(CCl)Nc1ncc(S(=O)(=O)c2ccc([N+](=O)[O-])cc2)s1	2.9	33.2*	1.9	1.5	3.2
Cc1cnc(NC(=O)CCCc2nc3ccccc3s2)s1	2.3	49.2*	-1.1	3.3	20.6
CCc1cc(=O)oc2cc(C)c(CN3CCCCC3)c(O)c12	5.9	5.2	13.0	7.4	·
O=S1(=O)c2ccc(N3CC[C@H](O)C3)cc2OCCCN1C1CC1	8.4	4.6	4.7	8.7	·
Cc1ccc([C@@H]2C3COCC=C3C(C#N)=C(N)C2(C#N)C#N)o1 (some centres not stated)	-10.7	28.3*	2.4	-6.0	5.9
CCc1ccccc1Nc1nc(N)nc(COC(=O)CCNS(=O)(=O)c2ccccc2)n1	-0.8	-0.7	0.2	2.4	·
c1ccc(CN2CCC3(CC2)Nc2ccccc2CO3)cc1	-0.8	-4.2	-3.1	-2.2	·
S=c1[nH]c2cnc(Cl)nc2[nH]1	-4.2	42.7*	-2.7	-0.4	33.6*
COc1ccccc1/C=C/C=N/NC(=O)Cc1cccn1C	-5.9	-3.6	4.0	-7.4	·
CC(=O)c1cnn(-c2ccc(Cl)c(Cl)c2Cl)c1C	0.0	-0.2	2.7	3.2	·
O=C(O)CCc1ccc(-c2ccccc2)n1-c1cccc(C(=O)O)c1	1.2	11.4	7.7	-1.4	·
CC(=O)Nc1ccc(SC(Sc2ccc(NC(C)=O)cc2)c2ccccc2)cc1	3.1	29.0*	-4.5	1.2	21.7*
CC(=O)CN1Cc2ccccc2/C1=N\C(=O)Nc1ccccc1	0.1	-0.9	-1.9	0.5	·
SMILES	MBD2 DNA inh	PRMT1 FP inh	LEDGF integ inh	UHRF1 binding	PRMT1 confirm
Nc1[nH]c2cc(C(F)(F)F)ccc2c1C(=O)NC1CCCCC1	2.4	-3.1	2.0	3.2	·
CC(=O)Nc1ccc(S(=O)(=O)N[C@@H](C)C(=O)N2CCN(c3ccccn3)CC2)cc1	-1.2	38.4*	1.8	-0.2	22.6*
Cn1c(CS/C(N)=N/N=C/c2ccccc2)c(Br)c(=O)n1-c1ccccc1	-5.0	42.0*	-0.8	-6.4	55.7*
COc1ccc(NC2CC(=O)N(c3cccc([N+](=O)[O-])c3)C2=O)cc1 (configuration not stated)	1.6	2.0	2.6	0.9	·
CC(C)(C)c1ccc(-c2nnc(SCC(=O)c3ccc([N+](=O)[O-])cc3)n2-c2ccc(Cl)cc2)cc1	1.5	3.0	-1.3	-1.3	·
Cc1ccc(Nc2nc(/N=C/NO)n[nH]2)cc1C	2.9	-3.9	2.8	-1.9	·
c1coc(-c2cc3nc(NC4CCCCC4)ccn3n2)c1	0.3	28.9*	5.4	-1.2	8.5
